Screen size: about 310,000 compounds; about 2,200 (0.71%) showed an effect of 50% or more. The effect is printed as a negative number. What follows is part of a selection rich in strong results, with near analogues and random picks from the rest.
These compounds were tested against human ether-à-go-go-related gene (hERG) potassium channel (human, UniProt Q12809) (assay: primary screen, population patch clamp on CHO cells stably expressing hERG; higher = less effect of the substance).
Sequence of human ether-à-go-go-related gene (hERG) potassium channel (Q12809 whole entry, looked up): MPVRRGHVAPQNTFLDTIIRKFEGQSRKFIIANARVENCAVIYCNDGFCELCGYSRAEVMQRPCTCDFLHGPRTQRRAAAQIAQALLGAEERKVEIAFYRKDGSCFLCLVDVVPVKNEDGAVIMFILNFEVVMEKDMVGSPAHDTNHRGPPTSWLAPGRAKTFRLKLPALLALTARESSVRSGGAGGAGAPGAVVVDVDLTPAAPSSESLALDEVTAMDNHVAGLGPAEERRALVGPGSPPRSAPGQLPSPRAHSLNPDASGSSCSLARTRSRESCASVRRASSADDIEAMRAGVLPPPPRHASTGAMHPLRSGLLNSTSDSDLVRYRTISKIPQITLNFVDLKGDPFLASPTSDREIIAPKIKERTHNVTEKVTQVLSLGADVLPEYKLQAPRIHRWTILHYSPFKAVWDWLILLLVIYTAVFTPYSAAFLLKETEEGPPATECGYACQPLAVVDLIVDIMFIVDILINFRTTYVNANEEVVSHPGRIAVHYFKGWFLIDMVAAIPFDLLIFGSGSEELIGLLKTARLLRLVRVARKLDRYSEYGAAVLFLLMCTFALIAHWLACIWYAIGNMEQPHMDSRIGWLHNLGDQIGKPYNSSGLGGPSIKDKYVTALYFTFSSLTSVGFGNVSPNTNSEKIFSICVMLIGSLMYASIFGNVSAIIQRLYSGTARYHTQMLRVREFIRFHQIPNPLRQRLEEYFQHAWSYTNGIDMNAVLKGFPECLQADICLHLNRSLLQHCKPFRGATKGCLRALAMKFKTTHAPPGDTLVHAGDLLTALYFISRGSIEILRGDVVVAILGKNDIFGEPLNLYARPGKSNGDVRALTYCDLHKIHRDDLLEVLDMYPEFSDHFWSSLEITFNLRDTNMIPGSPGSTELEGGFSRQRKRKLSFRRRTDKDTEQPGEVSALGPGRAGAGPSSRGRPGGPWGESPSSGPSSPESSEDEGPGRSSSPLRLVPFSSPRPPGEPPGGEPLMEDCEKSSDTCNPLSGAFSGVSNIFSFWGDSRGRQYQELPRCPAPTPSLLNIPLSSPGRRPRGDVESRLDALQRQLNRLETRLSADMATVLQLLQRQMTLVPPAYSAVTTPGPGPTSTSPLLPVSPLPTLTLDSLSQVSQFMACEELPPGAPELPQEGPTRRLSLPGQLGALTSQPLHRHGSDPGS

Row | Structure (SMILES) | hERG current change (%, negative = inhibition) at 1uM
1 | CCN1CCN(C(=O)c2cc3cc([N+](=O)[O-])ccc3oc2=O)CC1 | -1.11%
2 | COc1ccc(C(=O)N2CCCN(C)CC2)c(OC)c1 | 11%
3 | CCCC(=O)Nc1ccc2c(c1)nc(CCN1CCN(c3ccccn3)CC1)n2C | 1.68%
4 | CCOC(=O)CSc1nc(Cc2ccccc2)nc2ccccc12 | 3.08%
5 | Cc1ccc(S(=O)(=O)NCCC(=O)NC(C)CCc2ccccc2)cc1 (stereo not shown) | -10.7%
6 | NC(=O)C1(N2CCCCC2)CCN(CC(=O)Nc2cc(Cl)ccc2Cl)CC1 | -55.3%
7 | COc1ccc(CC(NC(C)=O)C(=O)NC2CCN(C(=O)Nc3ccc(Cl)cc3)CC2)cc1OC (stereo not shown) | 10.2%
8 | Cc1ccc(C(=O)N/C(=C\c2ccc(-c3ccc(Br)cc3)o2)C(=O)NCCCN(C)C)cc1 | -84.2%
9 | O=C(NCCN1CCOCC1)/C(=C/c1ccc(Cl)cc1)NC(=O)c1ccccc1 | -83.1%
10 | CCCC(=NCCc1c(C)[nH]c2ccccc12)C1=C(O)CC(c2ccccc2)CC1=O (stereo not shown) | -11.1%
11 | O=C(CCN1C(=O)C2C3C=CC(C3)C2C1=O)N1CCN(c2ccc(F)cc2)CC1 (stereo not shown) | -5.37%
12 | Cc1cccc(CCNCc2cc3cccc(C)c3[nH]c2=O)c1 | -35.7%
13 | CS(=O)(=O)N(Cc1ccco1)CC(O)Cn1c2ccccc2c2ccccc21 (stereo not shown) | 15%
14 | COc1cccc(-c2nn(-c3ccc(C)cc3)cc2C(=O)NCC2CCCO2)c1 (stereo not shown) | -0.814%
15 | COc1ccc(CCC(=O)Nc2ccc(Cn3ccnc3)cc2)cc1 | 10.4%
16 | O=C1CC2(CCN(C(=O)COc3ccc(F)cc3)CC2)Oc2ccccc21 | -17%
17 | Cc1ccc(S(=O)(=O)c2cc3c(=O)n4cccc(C)c4nc3n(C3CCCCC3)c2=N)cc1 | 8.4%
18 | COc1ccccc1C(=O)Nc1ccnn1C1CCN(CC2CC=CCC2)CC1 (stereo not shown) | -69.1%
19 | COc1cccc(NC(=O)CN(C)C(=O)c2ccccc2Sc2ccccc2C#N)c1 | 8.02%
20 | COc1ccc(N2CCN(CC(O)COc3ccc([N+](=O)[O-])cc3)CC2)cc1.Cl (stereo not shown) | -45.5%
21 | Cn1c(=O)oc2cc(S(=O)(=O)NCCN3CCN(c4ccccc4F)CC3)ccc21 | 3.83%
22 | CCOc1ccc(N=C2Sc3nc4ccc(C)cc4cc3CN2CCOC)cc1 | 16.5%
23 | Cc1cccc(Nc2nc(N)nc(CN3CCN(C)CC3)n2)c1 | -5.33%

Row | Structure (SMILES) | hERG current change (%, negative = inhibition) at 1uM
24 | N=c1c(C(=O)NCc2ccco2)cc2c(=O)n3ccccc3nc2n1CCc1ccccc1 | -84.2%
25 | OC(COCc1cccs1)CN1CCN(c2ccccc2Cl)CC1 (stereo not shown) | -50.8%
26 | Cc1ccc(CSc2ccc3nnc(-c4ccccn4)n3n2)cc1 | -36.5%
27 | CC(=O)NC(NC(C)=O)c1ccc(Br)cc1 | -1.9%
28 | CCN(Cc1nc2ccccc2c(=O)[nH]1)Cc1cc(=O)oc2cc(C)c(C)cc12 | -25.2%
29 | COc1cccc(N2CCN(CC(=O)Nc3ccc(SC(F)F)cc3)CC2)c1 | -27.7%
30 | Cc1ccc(S(=O)(=O)c2ccc(Cl)cc2)cc1S(=O)(=O)N1CCOCC1 | 3.5%
31 | CCc1ccc(OCC(=O)O/N=C(\N)c2cccnc2)cc1 | 0.0916%
32 | Cc1cccc(C)c1Nc1nnc(SCC(=O)c2ccc(Br)s2)s1 | 12.4%
33 | CCCCN(C)C(=O)C1CCN(Cc2ccc(OCc3ccccc3)cc2)CC1.O=C(O)C(=O)O | -55.7%
34 | Cc1ccc(OCC(=O)N2CCCC(N3CCN(c4ccc(F)cc4)CC3)C2)cc1 (stereo not shown) | -90.2%
35 | CCc1nnc(NC(=O)C(C)N2C(=O)C3C4C=CC(C4)C3C2=O)s1 (stereo not shown) | 3.03%
36 | CCn1c(SCC(=O)Nc2ccccc2)nc2nc3c(cc2c1=O)COC(C)(C)C3 | -12.4%
37 | Cc1n(C)c2cc(Cl)ccc2[n+]1Cc1ccccc1.[I-] | 4.11%
38 | CN1CCN(c2ccc([N+](=O)[O-])cc2NC(=O)c2ccccc2Cl)CC1 | -75.6%
39 | O=C(Nc1ccc(Cl)cc1)Nc1nnc(Cc2ccc([N+](=O)[O-])cc2)s1 | 13.9%
40 | Cc1ccc(SCc2nc3ccccc3n2CC(=O)Nc2c(C)cccc2C)cc1 | 6.88%
41 | CCCCCc1nc2c(c3c1CCCC3)CCCC2 | -51.7%
42 | O=C(NNS(=O)(=O)c1ccc(F)cc1)c1ccccc1O | 13.6%
43 | COc1cccc(N2CCN(C(=O)c3nc4nc(C)cc(C)n4n3)CC2)c1 | 8.37%
44 | Cc1ccc(C(O)CN2C3=NCCCN3c3ccccc32)cc1.Cl (stereo not shown) | -51.4%
45 | CCn1c(SCC(=O)NCc2ccc3c(c2)OCO3)nnc1-c1c[nH]c2ccccc12 | 14.9%
46 | CN(C)CCCN(C(=O)C1=COCCO1)c1nc2ccc(Br)cc2s1.Cl | -25.1%

Row | Structure (SMILES) | hERG current change (%, negative = inhibition) at 1uM
47 | O=C(CCN1CCN(CC(=O)Nc2ccccc2F)CC1)Nc1ccccc1F | -38.4%
48 | Cn1cccc1/C=N/N1CCN(Cc2ccc(Cl)cc2)CC1 | 3.9%
49 | O=C(Nc1ccccc1)c1ccc[n+](Cc2ccc([N+](=O)[O-])cc2)c1.[Br-] | 5.28%
50 | CC(=O)Nc1ccc(S(=O)(=O)NCc2ccc(C(=O)NCCCN3CCC(C)CC3)cc2)cc1 | 16.7%
51 | CN1CCC(=O)N([C@H](CSc2ccc(Br)cc2)c2ccccc2)CC1 | -89.8%
52 | Cc1cc(C)n(-c2nnc(N3CCN(c4ccccc4)CC3)nn2)n1 | 4.59%
53 | NC(=O)CCCn1c(C(=O)c2cc(Cl)c(N)c(Cl)c2)c2ccc(C(F)(F)F)cc2[n+]1[O-] | 5.14%
54 | CCCN1CCN(C(=O)c2ccc(-c3ccc([N+](=O)[O-])cc3)o2)CC1 | -70.1%
55 | CCCN(CCC)C(=O)c1oc2ccccc2c1NC(=O)Cc1cccc(OC)c1 | 19.2%
56 | COc1ccccc1Nc1nc(N)nc(CN2CCN(Cc3ccccc3)CC2)n1 | -76.6%
57 | COc1ccc(Nc2c3c(nc4ccccc24)CCCC3)cc1OC | -78%
58 | Cl.O=[N+]([O-])c1ccccc1/C=N/NC1=NCCCCC1 | -0.325%
59 | COc1ccc(/C=C(/NC(=O)c2ccccc2)C(=O)NCCCn2ccnc2)cc1OC | 15.3%
60 | Cl.Clc1ccc(CN2C3=NCCCN3c3ccccc32)c(Cl)c1 | -28.2%
61 | CCOC(=O)C1(Cc2cccc(OC)c2)CCN(Cc2cccnc2)CC1 | 11.5%
62 | O=C(Nc1cc(C(=O)N2CCCC2)ccc1N1CCCC1)c1ccccc1 | -83.5%
63 | Cc1ccc(-c2nc3ccccc3c(=O)n2-c2ncccc2C)cc1 | 0.712%
64 | CCOC(=O)COc1c(-c2ccc(OC)cc2)oc2ccccc2c1=O | 9.81%
65 | CCOc1ccc(NC(=O)CN2CCC(n3cnc4cc(F)ccc43)CC2)cc1 | -71.7%
66 | CCN(CC)CCOC(=O)C(Cc1ccco1)Cc1cccc2ccccc12.O=C(O)C(=O)O (stereo not shown) | -62.8%
67 | Cc1cc(=O)oc2cc(OCCCN3C(=O)c4ccccc4C3=O)ccc12 | -0.574%
68 | CCOC(=O)c1c(NC(=O)c2ccc(N3C(=O)[C@@H]4[C@H](C3=O)[C@H]3C=C[C@@H]4C3)cc2)sc2c1CCCC2 | 4.8%
69 | CCOc1ccc(-n2c(SCC(=O)Nc3nccs3)nnc2-c2ccoc2C)cc1 | -35.1%

Row | Structure (SMILES) | hERG current change (%, negative = inhibition) at 1uM
70 | COc1ccccc1CN1[C@@H](CC(=O)O)c2cc(F)ccc2S1(=O)=O | 13.9%
71 | C=CCc1ccc(OCC(O)CN2CCN(Cc3ccc(Cl)cc3)CC2)c(OC)c1.Cl (stereo not shown) | -55.3%
72 | Cc1ccc2nc3c(cc(C(=O)NCCN4CCOCC4)c(=N)n3CCCN3CCOCC3)c(=O)n2c1 | 5.89%
73 | CC(C)Cn1c(CN(C)Cc2ccccc2)nc2c1c(=O)n(C)c(=O)n2C | -6.95%
74 | O=C(c1ccco1)N1CCN(c2cccc(Cl)c2)CC1 | 9.98%
75 | Cc1cc(C)c2c(CN3CCN(Cc4ccc5c(c4)OCO5)CC3)cc(=O)oc2c1C | 2.67%
76 | CCN1CCN(c2nc(-c3ccncc3)nc3ccccc23)CC1 | -75.6%
77 | COc1ccc(NC(=O)CCN2CCN(C/C=C/c3ccccc3)CC2)cc1 | -37.8%
78 | CN(C)CCCN(C(=O)c1ccc(Br)s1)c1nc2cc3c(cc2s1)OCO3.Cl | 4.06%
79 | Cc1ccc2cc(CNCCc3ccccc3C)c(=O)[nH]c2c1 | -42.9%
80 | O=C(OCC(=O)N1CCCCC1)c1cccc(NS(=O)(=O)c2ccccc2)c1 | 12.4%
81 | Cc1occc1-c1nnc(SCC(=O)NC2CCCC2)n1-c1ccccc1 | 0.492%
82 | COc1ccc(/C=C/CN2CCN(CCc3ccccc3)C(CCO)C2)cc1 (stereo not shown) | -61.7%
83 | CCC1=Nc2ccccc2NC2=C1C(=O)CCC2.Cl | -18.7%
84 | COc1ccccc1N1C(=O)[C@@H]2[C@H](C1=O)[C@H](C(=O)c1ccc(OC(C)=O)cc1)N1N=CC=C[C@@H]21 | 15.9%
85 | c1cncc(-c2nc3ccccn3c2Nc2ccc3c(c2)OCCO3)c1 | 4.02%
86 | Cc1ccc2nc(CSc3nnc(-c4ccco4)n3-c3ccccc3)cc(=O)n2c1 | -2.87%
87 | CS(=O)(=O)Nc1ccc(C2=NN(S(=O)(=O)c3ccc(F)cc3)C(c3ccco3)C2)cc1 (stereo not shown) | -15.6%
88 | O=C(c1sc2cc([N+](=O)[O-])ccc2c1Cl)N1CCOCC1 | 0.235%
89 | CCOc1ccccc1OCCN1CCC(Cc2ccccc2)CC1.O=C(O)C(=O)O | -53.7%
90 | O=C(c1ccc([N+](=O)[O-])cc1)N1CCN(c2ncc(Br)cn2)CC1 | -11.3%
91 | CCN1CCCC(OC(=O)C(c2ccccc2)c2ccccc2)C1.Cl (stereo not shown) | -53%

From article PMC4336329 (PLoS ONE, 2015)
